Laboratory results taken from PubChem BioAssay (NCATS).
Records with an inconclusive call do not appear. The source made the active and inactive calls. Unless noted, the call rests on the fitted dose curve; in most records, active means well fitted cell-killing curve with a large enough effect; inconclusive means small, poorly fitted or top-dose-only effect; inactive means flat fitted curve, though single readings scatter.

Legend:
[1] = Cell Viability - LYMP2-025 (AID 976); further: series mostly up to about 92 µM
How it was run: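 Cytotoxicity read as loss of intracellular ATP (luciferase luminescence) after 24 h compound treatment at 37 C. Uses LYMP2-025 lymphoblastoid cells in 1536-well format; Hill-equation modelling gives AC50; tetraoctylammonium bromide as positive control.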

[2] = Cell Viability - LYMP2-002 (AID 977); further: series mostly up to about 92 µM
How it was run: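 Human lymphoblastoid cells (2500/well) in complete medium were preincubated 5 hr at 37 C, then exposed to compounds for 24 hr at 37 C. Intracellular ATP was read by CellTiter-Glo luminescence; AC50 came from Hill-equation concentration-response fits.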

[3] = Cell Viability - LYMP2-006 (AID 978); further: series mostly up to about 92 µM; nearly all actives have a fitted effect of over 60% in size
How it was run: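 In this cytotoxicity screen, the human lymphoblastoid line grew in complete medium with test compounds for 24 hr at 37 C. Cellular ATP served as the viability signal.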

[4] = Cell Viability - LYMP2-007 (AID 979);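 further: cells exposed to compound for 24 h before reading; nearly all actives have a fitted effect of over 60% in size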
How it was run: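 AC50 values come from Hill-equation fits of luminescent intracellular ATP (CellTiter-Glo, 30 min, room temperature) following 24 h compound exposure at 37 C. Cells: LYMP2-007 lymphoblastoid line, 2500 per well, in complete culture medium.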

[5] = Cell Viability - LYMP2-008 (AID 980); further: nearly all actives have a fitted effect of over 60% in size
How it was run: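 Cytotoxicity determined from ATP-dependent luciferase luminescence (CellTiter-Glo) following 24 h compound exposure of human lymphoblastoid LYMP2-008 cells at 37 C. Concentration-response data fitted to the Hill equation to give AC50.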

[6] = Cell Viability - LYMP2-010 (AID 981); further: nearly all actives have a fitted effect of over 55% in size
How it was run: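 CellTiter-Glo ATP luminescence measured cytotoxicity after 24 h compound exposure at 37 C. LYMP2-010 cells were seeded at 2500/well, with tetraoctylammonium bromide as control; concentration-response curves gave AC50 values by the Hill equation.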

[7] = Cell Viability - LYMP2-012 (AID 982);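 further: cellular ATP by luciferase luminescence where a drop means cytotoxicity; cells exposed to compound for one day before reading; nearly all actives have a fitted effect of over 55% in size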
[8] = Cell Viability - LYMP2-014 (AID 983); further: series mostly up to about 92 µM; nearly all actives have a fitted effect of over 50% in size
How it was run: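 Intracellular ATP loss, read by luciferase luminescence, measures acute cytotoxicity after 24 h compound exposure of lymphoblastoid LYMP2-014 cells (2500/well, 37 C). Concentration-response data fitted to the Hill equation for AC50.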

[9] = Cell Viability - LYMP2-016 (AID 984); further: nearly all actives have a fitted effect of over 55% in size
How it was run: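 Concentration-dependent ATP depletion measured in LYMP2-016 lymphoblastoid cells, 24 h, 37 C; luciferase-based luminescent detection; Hill-equation AC50.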

[10] = Cell Viability - LYMP2-018 (AID 985); further: nearly all actives have a fitted effect of over 50% in size
How it was run: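 Viability read as CellTiter-Glo luminescence (cellular ATP) after 24 hr compound exposure at 37 C of 2500 LYMP2-018 lymphoblastoid cells/well, pre-plated 5 hr. Hill-equation modelling gave AC50.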

[11] = Cell Viability - LYMP2-020 (AID 986); further: series mostly up to about 92 µM; nearly all actives have a fitted effect of over 55% in size
How it was run: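 Cytotoxicity in qHTS format: luminescent ATP readout from CellTiter-Glo after 24 h compound exposure at 37 C in complete medium. LYMP2-020 lymphoblastoid cells were seeded at 2500/well; concentration-response data fitted to the Hill equation for AC50.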

[12] = Cell Viability - LYMP2-022 (AID 987); further: nearly all actives have a fitted effect of over 55% in size
How it was run: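 Cytotoxicity read as decreased cellular ATP (CellTiter-Glo luminescence, 30 min room temperature) after 24 hours compound exposure of 2500 lymphoblastoid LYMP2-022 cells/well at 37 C. Concentration-response data fitted with standard Hill equation for AC50.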

[13] = Cell Viability - LYMP2-024 (AID 988); further: nearly all actives have a fitted effect of over 60% in size
How it was run: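 Cytotoxicity was taken as a decrease in ATP (CellTiter-Glo luminescence) after 24 hr compound exposure at 37 C of LYMP2-024 lymphoblastoid cells, 2500 cells/well. Concentration-response data were fitted to the Hill equation to give AC50.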

[14] = Cell Viability - LYMP2-026 (AID 989); further: nearly all actives have a fitted effect of over 50% in size
How it was run: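 Cytotoxicity read as ATP-dependent luminescence (CellTiter-Glo, 30 min room temperature) after 24 h compound treatment at 37 C. LYMP2-026 lymphoblastoid line seeded at 2500 cells/well; AC50 derived by standard Hill equation.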

[15] = Cell Viability - LYMP1-002 - Assay at 24 hr (AID 993)
How it was run: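 qHTS cytotoxicity at 24 h: CellTiter-Glo ATP luminescence in lymphoblastoid line LYMP1-002 incubated with compound at 37 °C. Concentration-response modeled with the Hill equation for AC50; tetraoctylammonium bromide served as positive control.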

[16] = Cell Viability - LYMP1-002 - Assay at 40 hr (AID 994); further: nearly all actives have a fitted effect of over 60% in size
How it was run: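 Cytotoxicity was read as loss of cellular ATP (CellTiter-Glo luminescence) after 40 hr compound exposure at 37 C of 2500 LYMP1-002 lymphoblastoid cells per well. Concentration-response data were fitted with the standard Hill equation to give AC50.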

[17] = qHTS Assay for Identification of Small Molecule Inducers of Hypoxia Response (AID 2120; active means well fitted curve in the direction sought with a large enough effect in the signal ratio, with a control signal flat, not every such curve was filed as active; the % refers to the signal ratio)
How it was run: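 Reporter induction read as the CCF4 blue/green (460nm/530nm) emission ratio after 2.5 h dye loading at room temperature. ME-180 HRE-beta-lactamase cells received titrated compounds for 17 h at 37 degrees Celsius; AC50 values derived.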

[18] = molecular target: Estrogen receptor (Homo sapiens) (UniProt P03372); test: qHTS assay for small molecule antagonists of estrogen receptor alpha signaling (AID 588513; active means well fitted curve in the direction sought with a large enough effect in the signal ratio, with a control signal flat, not every such curve was filed as active; the % refers to the signal ratio)
Chain of Estrogen receptor (Homo sapiens) (P03372 whole entry, looked up): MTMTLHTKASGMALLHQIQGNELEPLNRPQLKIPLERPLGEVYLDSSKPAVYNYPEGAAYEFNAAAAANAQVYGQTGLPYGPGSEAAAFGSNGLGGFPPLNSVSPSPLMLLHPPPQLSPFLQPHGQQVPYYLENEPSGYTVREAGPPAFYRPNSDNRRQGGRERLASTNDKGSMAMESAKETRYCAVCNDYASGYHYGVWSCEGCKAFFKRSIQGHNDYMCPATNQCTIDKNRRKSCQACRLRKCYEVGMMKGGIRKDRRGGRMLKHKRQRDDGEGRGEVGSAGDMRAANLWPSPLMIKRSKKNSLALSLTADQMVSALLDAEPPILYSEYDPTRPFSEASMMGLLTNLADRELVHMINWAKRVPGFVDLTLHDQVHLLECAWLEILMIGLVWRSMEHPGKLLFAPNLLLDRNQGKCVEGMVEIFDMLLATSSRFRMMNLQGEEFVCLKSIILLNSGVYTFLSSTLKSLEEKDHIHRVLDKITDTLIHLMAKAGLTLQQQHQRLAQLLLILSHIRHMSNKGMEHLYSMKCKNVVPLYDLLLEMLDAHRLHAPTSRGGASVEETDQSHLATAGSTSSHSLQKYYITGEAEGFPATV
How it was run: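 Antagonist-mode qHTS in ER-alpha-UAS-bla HEK 293 cells: compound titration, 0.5nM estradiol for 18 h, CCF4 fluorescence, Hill-derived IC50.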

[19] = molecular target: Estrogen receptor (Homo sapiens) (UniProt P03372); test: qHTS assay for small molecule agonists of estrogen receptor alpha signaling (AID 588514; calls by dose curve; further: nearly all actives have a fitted effect of over 70% in size)
How it was run: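 EC50 and efficacy came from Hill fits of beta-lactamase reporter signal (CCF4 dye, 2 h at room temperature) scaled between DMSO and 20 nM 17-beta-estradiol. Agonist mode: HEK293 ER-alpha-UAS-bla cells in charcoal/dextran-stripped serum medium, 18 h compound exposure at 37 C.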

Measured: Potency

Clc1cc(Cl)cc(Cl)c1
inactive: all assays above

O=C1CCC(=O)O1
inactive: all assays above

CCC=O
inactive: all assays above

Cc1c(N)cccc1[N+](=O)[O-]
inactive: all assays above

Cc1cccc(C)c1
inactive: all assays above

C=C(C)C(=O)OCC(C)O (centres undefined)
inactive: all assays above

CN(C)CCCCl
inactive: all assays above

C=C(C)C(=O)OCC(C)C
inactive: all assays above

CC(=O)c1cccc([N+](=O)[O-])c1
inactive: all assays above

C=C(C)C(=O)OCCCCCC
inactive: all assays above

CCC(C)(C)OC
inactive: all assays above

O=C(O)CNC(=O)c1ccc(CO)o1
inactive: all assays above

OC1CCCC1
inactive: all assays above

COc1ccc(OC)cc1
inactive: all assays above

Cc1cc(C)cc([N+](=O)[O-])c1
inactive: all assays above

Nc1cc(Cl)c([N+](=O)[O-])cc1O
inactive: all assays above
